The results in this text go back to PubChem BioAssay (NCATS).

“And” between values parts separate entries of the source, which are not always exact repeats. Equal entries are not always repeated. Records with an inconclusive call do not appear. A call without a number means that no potency is given here. The source made the active and inactive calls. Unless noted, the call rests on the fitted dose curve; in most records, active means well fitted curve in the direction sought with a large enough effect; inconclusive means small, poorly fitted or top-dose-only effect, or another doubt; inactive means no such curve, though single readings can be large; an effect the other way counts as inactive or inconclusive.

Test [1] deals with Arylsulfatase A (Homo sapiens) (UniProt P15289). Put plainly: qHTS screen for enhancers of Arylsulfatase A (ASA1): LOPAC Validation Assay (AID 720538). Further: potency means the concentration at half of the fitted maximal effect. Put shortly: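 First, ASA-I179S fibroblasts from an MLD patient adhered for 6 hrs. Next, compounds were added for 48h. Then pNCS substrate (0.5mM final) with lysis buffer reacted 14h at room temperature before NaOH stop and fluorescence measurement.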
For orientation: In qHTS, concentration-response curves come from the screen itself.

Test [2] is described as follows: qHTS for compounds that reverse cellular toxicity of Amyloid beta (A-beta) peptide in yeast: LOPAC Validation Assay (AID 720559). The source says:
The A-beta peptide is produced by the processing of the amyloid precursor protein (APP) by two proteases, beta and gamma secretases. […] A-beta42 is regarded as the most amyloidogenic form due to its hydrophobicity; however, precisely how A-beta42 induces neurotoxicity is unclear. To understand further this biology and its potential therapeutic implications for human neurodegenerative disease, a quantitative high-throughput screen for compounds that reverse the cellular toxicity of the A-beta peptide was developed.
A yeast based screen was used because it recapitulates the salient feature of protein mis-folding disorder accurately. This cell-based phenotypic screen provides a significant, unbiased advantage by letting the compounds and models inform us which proteins or pathways are most relevant. The ideal chemical candidates would therefore have activity in both our primary yeast and secondary neuronal toxicity assays, as well as in mouse models. They will be valuable tools for dissecting diverse protein homeostasis pathologies and could potentially become the focus for future pre-clinical development. For this […] assay, inhibition of A-beta rescues the toxic effect in the yeast cell, resulting in increase of signals.
NIH Chemical Genomics Center [NCGC]
NIH Molecular Libraries Probe Centers Network [MLPCN]
Assay Submitter (PI): Susan Lindquist, Whitehead Institute, Massachusetts Institute of Technology
[1] Vassar R,et al (1999). Beta-secretase cleavage of Alzheimer's amyloid precursor protein by the transmembrane aspartic protease BACE. Science. 286: 735-741.
[2] Yan R, et al (1999). Membrane-anchored aspartyl protease with Alzheimer's disease beta-secretase activity. Nature.
Two and a half microliter / well of yeast growth medium were dispensed in a 1536 assay plate. Compounds were pinned using the Kalypsys robotic system followed by addition of 2.5 uL / well yeast solution. The assay plates were incubated at 30 C. After 48 hr, the absorbance signal at 600 nm was obtained using the PerkinElmer ViewLux plate reader to assess yeast growth. The data was normalized to the positive control of an equimolar mixture of ferric chloride (FeCl3) and clioquinol and to the negative control DMSO.

Test [3] is described as follows: qHTS for Activators of Parkin Expression: LOPAC Validation Assay (NLuc Reporter) (AID 720572; further: potency means the concentration at half of the fitted maximal effect). Put shortly:
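Neuronal cells with a Parkin promoter-driven FLuc/NLuc coincidence reporter were treated 24 h at 37 C in 7-point dose response (LOPAC). NLuc luminescence read after FLuc; signals normalized to DMSO and positive control (100%).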

The nature of test [4]: qHTS for Activators of Parkin Expression: LOPAC Validation Assay (FLuc Reporter) (AID 720573). The procedure, abridged:
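A neuronal cell line harbouring FLuc and NLuc reporters behind the Parkin promoter was exposed to compounds for 24 h. Firefly luciferase signal, measured after 10 min with detection reagent, was scaled to DMSO and positive-control wells.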

In test [5] the target is Hexokinase-4 (Homo sapiens) + Glucokinase regulatory protein (Homo sapiens) (UniProt P35557+Q14397). Put plainly: qHTS assay for inhibitors of recombinant human GCK-GKRP interaction: Diaphorase-coupled assay (AID 743205). Put shortly: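 Inhibitors of the GCK–GKRP complex relieve GKRP suppression of GCK, detected through a G6PDH–diaphorase cascade reducing resazurin. Human GST-GCK and FLAG-GKRP are used at 10 nM with 5 mM glucose and 0.4 mM ATP.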

Test [6] in a line: qHTS assay for small molecule agonists of the antioxidant response element (ARE) signaling pathway measured by Nrf2-dependant transcriptional activity (AID 720636; active means well fitted curve in the direction sought with a large enough effect in the repeat runs; an effect the other way counts as inactive or inconclusive; further: potency means the concentration at half of the fitted maximal effect). The procedure, abridged:
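Nrf2-dependent transcription is measured in ARE-luc HepG2 cells: compound is applied for 16 hr at 37 C after a 6 hr attachment period, and luciferase activity is quantified by luminescence using ONE-Glo.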

For test [7], the target named is Nuclear receptor ROR-gamma (Homo sapiens) (UniProt P51449). Put plainly: qHTS assay for small molecule antagonists of the retinoid-related orphan receptor gamma (ROR-gamma) signaling pathway (AID 651802). Further: nearly all actives have a fitted effect of over 60% in size. Further: potency means the concentration at half of the fitted maximal effect. The procedure, abridged:
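CHO cells with TET-inducible ROR-gamma and RORE-luciferase reporter, dosed then doxycycline-induced. After 16 h at 37C, One-Glo luminescence read; decreased signal indicates antagonism.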

Test [8] is described as follows: qHTS assay for small molecule antagonists of the retinoid-related orphan receptor gamma (ROR-gamma) signaling pathway - cell viability counter screen (AID 720652; active means well fitted curve in the direction sought with a large enough effect in the repeat runs; an effect the other way counts as inactive or inconclusive;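 further: compound exposure lasted 16 hr before ATP read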; further: potency means the concentration at half of the fitted maximal effect). Put shortly:
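CHO cells carrying TET-inducible ROR and RORE-luciferase reporter, plated 5 hr, then dosed with compound plus doxycycline. After 16 hr at 37 C, viability read as intracellular ATP by CellTiter-Glo luminescence.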

Test [9] deals with Tyrosine-protein kinase Yes (Homo sapiens) (UniProt P07947). Put plainly: qHTS for small molecule inhibitors of Yes1 kinase: Primary Screen (AID 686947). Further: nearly all actives have a fitted effect of over 60% in size. The procedure, abridged:
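Yes1 (4 nM) preincubated 20 min with compound, then 60 min room-temperature reaction with 0.1 mM ATP and 0.3 mg/mL poly(E4Y) in pH 7.5 Tris, 10 mM MgCl2. ADP measured by ADP-Glo luminescence, normalised to enzyme/no-enzyme controls.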

Test [10] can be described thus: qHTS for small molecule inhibitors of Yes1 kinase: Counter Assay (AID 686950).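 Further: no kinase present so only ADP-Glo detection of a fixed ADP amount is tested; luminescence from ADP-Glo reporting ADP in a fixed ATP and ADP mixture; series mostly up to about 77 µM.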 Put shortly: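 Enzyme-free detection counter-screen: compounds preincubated 20 min in buffer, then 0.08 mM ATP plus 0.02 mM ADP added for 60 min at room temperature; ADP-Glo luminescence. Buffer 50 mM Tris pH 7.5, 10 mM MgCl2, 150 mM NaCl; normalized to ATP+ADP and ATP-only controls.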

Arylsulfatase A (Homo sapiens), sequence (P15289 whole entry, looked up): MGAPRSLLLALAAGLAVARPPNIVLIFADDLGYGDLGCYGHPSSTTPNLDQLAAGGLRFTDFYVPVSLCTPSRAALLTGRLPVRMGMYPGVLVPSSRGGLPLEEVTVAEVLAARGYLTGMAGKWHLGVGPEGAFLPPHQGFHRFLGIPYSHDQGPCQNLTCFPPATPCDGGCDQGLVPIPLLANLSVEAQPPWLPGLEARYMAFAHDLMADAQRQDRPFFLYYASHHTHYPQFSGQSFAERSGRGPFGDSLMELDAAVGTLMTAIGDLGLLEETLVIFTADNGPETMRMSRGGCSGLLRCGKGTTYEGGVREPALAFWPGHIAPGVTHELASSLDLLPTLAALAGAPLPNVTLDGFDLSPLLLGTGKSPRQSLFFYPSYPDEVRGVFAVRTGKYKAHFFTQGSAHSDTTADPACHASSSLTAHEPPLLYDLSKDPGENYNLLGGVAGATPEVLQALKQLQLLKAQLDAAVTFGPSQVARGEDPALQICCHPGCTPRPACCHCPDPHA
Hexokinase-4 (Homo sapiens) + Glucokinase regulatory protein (Homo sapiens), sequence (P35557 whole entry, looked up): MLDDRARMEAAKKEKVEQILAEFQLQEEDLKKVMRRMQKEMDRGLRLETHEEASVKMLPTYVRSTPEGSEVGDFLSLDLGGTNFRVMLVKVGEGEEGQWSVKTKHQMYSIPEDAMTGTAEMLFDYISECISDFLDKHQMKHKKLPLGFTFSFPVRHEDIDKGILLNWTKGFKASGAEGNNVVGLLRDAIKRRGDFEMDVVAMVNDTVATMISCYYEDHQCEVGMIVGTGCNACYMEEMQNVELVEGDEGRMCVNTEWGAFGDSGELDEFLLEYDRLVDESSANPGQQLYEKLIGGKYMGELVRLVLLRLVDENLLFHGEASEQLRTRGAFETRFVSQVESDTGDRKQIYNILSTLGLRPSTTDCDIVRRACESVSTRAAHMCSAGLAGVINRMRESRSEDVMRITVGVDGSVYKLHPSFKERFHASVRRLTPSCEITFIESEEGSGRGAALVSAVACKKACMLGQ
Hexokinase-4 (Homo sapiens) + Glucokinase regulatory protein (Homo sapiens), sequence (Q14397 whole entry, looked up): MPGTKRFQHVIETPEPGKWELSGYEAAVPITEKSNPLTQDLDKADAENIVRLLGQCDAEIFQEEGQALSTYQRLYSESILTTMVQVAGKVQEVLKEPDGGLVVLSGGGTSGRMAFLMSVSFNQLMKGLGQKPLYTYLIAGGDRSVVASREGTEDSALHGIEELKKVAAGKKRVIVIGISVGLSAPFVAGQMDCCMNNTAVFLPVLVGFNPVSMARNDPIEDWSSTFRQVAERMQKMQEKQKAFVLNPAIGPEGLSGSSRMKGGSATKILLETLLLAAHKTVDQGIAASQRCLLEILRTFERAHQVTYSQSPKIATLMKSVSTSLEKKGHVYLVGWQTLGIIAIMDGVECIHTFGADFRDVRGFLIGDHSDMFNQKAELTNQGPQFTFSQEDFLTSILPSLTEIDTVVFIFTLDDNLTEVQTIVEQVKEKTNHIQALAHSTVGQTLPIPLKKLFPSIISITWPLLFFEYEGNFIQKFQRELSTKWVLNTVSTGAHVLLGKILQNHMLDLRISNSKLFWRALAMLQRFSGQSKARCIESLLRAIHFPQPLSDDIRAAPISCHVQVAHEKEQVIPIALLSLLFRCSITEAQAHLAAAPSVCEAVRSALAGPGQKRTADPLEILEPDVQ
Nuclear receptor ROR-gamma (Homo sapiens), sequence (P51449 whole entry, looked up): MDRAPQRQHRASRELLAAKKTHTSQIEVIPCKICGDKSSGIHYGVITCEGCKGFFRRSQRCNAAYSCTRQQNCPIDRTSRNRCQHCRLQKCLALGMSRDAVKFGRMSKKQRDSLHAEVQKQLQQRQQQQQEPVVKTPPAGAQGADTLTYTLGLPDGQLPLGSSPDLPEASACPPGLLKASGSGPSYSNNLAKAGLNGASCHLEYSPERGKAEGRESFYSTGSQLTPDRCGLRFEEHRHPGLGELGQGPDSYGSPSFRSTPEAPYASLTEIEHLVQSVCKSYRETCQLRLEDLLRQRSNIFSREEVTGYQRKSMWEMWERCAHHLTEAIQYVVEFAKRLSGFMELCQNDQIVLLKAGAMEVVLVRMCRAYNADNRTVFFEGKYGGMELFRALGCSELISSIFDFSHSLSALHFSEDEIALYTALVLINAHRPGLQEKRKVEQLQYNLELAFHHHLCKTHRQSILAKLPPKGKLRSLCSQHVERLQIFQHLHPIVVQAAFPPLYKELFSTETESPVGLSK
Tyrosine-protein kinase Yes (Homo sapiens), sequence (P07947 whole entry, looked up): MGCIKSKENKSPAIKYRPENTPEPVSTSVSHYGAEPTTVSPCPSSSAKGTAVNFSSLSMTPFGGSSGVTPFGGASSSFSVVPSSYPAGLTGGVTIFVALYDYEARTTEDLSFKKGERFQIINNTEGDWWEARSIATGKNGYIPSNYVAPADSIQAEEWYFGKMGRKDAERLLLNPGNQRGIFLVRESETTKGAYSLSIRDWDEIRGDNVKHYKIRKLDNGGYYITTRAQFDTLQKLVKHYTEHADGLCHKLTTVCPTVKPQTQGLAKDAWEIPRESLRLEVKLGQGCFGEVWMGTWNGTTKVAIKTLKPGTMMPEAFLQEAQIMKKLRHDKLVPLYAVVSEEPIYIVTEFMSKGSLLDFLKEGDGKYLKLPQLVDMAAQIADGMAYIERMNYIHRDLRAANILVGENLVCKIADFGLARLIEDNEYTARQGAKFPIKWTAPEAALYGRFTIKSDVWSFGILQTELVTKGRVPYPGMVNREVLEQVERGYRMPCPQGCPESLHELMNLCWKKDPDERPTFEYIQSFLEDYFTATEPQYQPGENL

As for `NC(=O)CN1CCCC1=O`, the Potency result in [1] and in test [3] was “inactive” in each case. In addition, the call in test [2], in [4] and in test [5] was inactive.
Take `CC(=O)[C@@]1(O)CC[C@H]2[C@@H]3CCC4=CC(=O)CC[C@]4(C)[C@H]3CC[C@@]21C`: the Potency result in test [1] was “inactive”.
As for `CC[C@H]1CN2CCc3cc(OC)c(OC)cc3[C@@H]2C[C@@H]1C[C@H]1NCCc2cc(OC)c(OC)cc21`, the call in test [4] was inactive.
In the case of `Oc1ccc(Cl)cc1Cc1cc(Cl)ccc1O`, the Potency entry in [6] was “inactive”.
Consider `CNC(=O)Oc1cccc2ccccc12`, for which the Potency result in [7] and in [8] was “inactive” each time.
Consider `Oc1ccc(Cl)cc1Sc1cc(Cl)ccc1O`, for which the Potency in [7] is 15 µM (active). Besides, in [6], the Potency entry is “inactive”.
As to `O=C(O)c1nn(Cc2ccc(Cl)cc2Cl)c2ccccc12`, the outcome in test [9], in test [10], in test [2], in [4] and in [5] was inactive. Moreover, the Potency entry in [1] and in test [3] was “inactive” each time.
For the molecule `O=C(CCl)c1ccc(Cl)cc1Cl`, the Potency was 7.5 µM (active) in [7] and 21.1 µM (active) in test [8].
Turning to `C[C@H]1C(=O)O[C@@H]2CCN3CC=C(COC(=O)[C@](C)(O)[C@]1(C)O)[C@H]23`, the Potency result in test [6] was “inactive”.
Consider `CCCCCCCCCCCC[N+](C)(C)CCOc1ccccc1`, for which the Potency in test [7] was 10.6 µM (active); in [8] it was 26.6 µM (active). Moreover, the Potency result in test [6] was “inactive”.
Take `N#Cc1nn(-c2c(Cl)cc(C(F)(F)F)cc2Cl)c(N)c1S(=O)C(F)(F)F` (configuration not stated): the Potency entry in [6] was “inactive”.
With `Cc1ccc(N=CN(C)C=Nc2ccc(C)cc2C)c(C)c1`, in [6], the Potency result is “inactive”.
For the molecule `O=C(NC(=O)c1c(F)cccc1F)Nc1cc(Cl)c(OC(F)(F)C(F)C(F)(F)F)cc1Cl` (configuration not stated), in test [6], the Potency result is “inactive”.
As for `NC(N)=NC(=O)c1nc(Cl)c(N)nc1N`, the Potency entry in test [1] is “inactive”.
Same read-out and setting: to `C[N+](C)(C)CCCCCCCCCC[N+](C)(C)C` belongs 2.69 µM (active).
With `O=c1n(Cl)c(=O)n(Cl)c(=O)n1Cl`, in test [6], the Potency entry was “inactive”.
In the case of `C[C@@H]1C[C@@H]([C@H](O)CC2CC(=O)NC(=O)C2)C(=O)[C@@H](C)C1`, the Potency in test [7] is 150 nM (active) and 237 nM (active). Further, the Potency result in test [6] and in test [8] was “inactive” in each case.
As for `Brc1c(NC2=NCCN2)ccc2nccnc12`, the Potency result in [1] was “inactive”.
As to `CCCCCCCCCCCCCCCC[n+]1ccccc1`, the Potency in test [7] is 1.19 µM (active). In test [6], the Potency result was “inactive”.
As to `CCOC(=O)Nc1ccc(NCc2ccc(F)cc2)nc1N`, the Potency result in test [1] is “inactive”. Further, in test [5], the result was inactive.
As for `C=CCOC(Cn1ccnc1)c1ccc(Cl)cc1Cl` (configuration not stated), the Potency result in test [6] was “inactive”.
Take `COP(=O)(OC)OC=C(Cl)Cl`: the Potency entry in test [7], in [6] and in [8] was “inactive” throughout.
As to `COC(=O)C1=CCCN(C)C1`, the Potency entry in test [1] and in [3] was “inactive” in each case. In addition, the call in [2], in test [4] and in test [5] was inactive.
Regarding `CNC(=O)Oc1ccc2c(c1)[C@]1(C)CCN(C)[C@@H]1N2C`, in test [5], the outcome was inactive.
With `COC(=O)C1=C(C)NC(C)=C(C(=O)OC)C1c1ccccc1[N+](=O)[O-]`, the Potency in [3] is 23.1 µM (active).
For the molecule `COCC(=O)N(c1c(C)cccc1C)C(C)C(=O)OC` (configuration not stated), the Potency entry in test [6] is “inactive”.
Still for that read-out and setting: to `CCC(=O)O[C@H]1CC[C@H]2[C@@H]3CCC4=CC(=O)CC[C@]4(C)[C@H]3CC[C@]12C` belongs “inactive”; to `CCCCCCCCC(=O)NCc1ccc(O)c(OC)c1`, “inactive”.
As to `Oc1c(Br)cc(Br)cc1Br`, the Potency entry in test [6] and in test [8] was “inactive” throughout.
For the molecule `COc1ccc(C(=O)N2CCCC2=O)cc1`, the Potency entry in [1] and in test [3] was “inactive” in each case. In addition, the result in [2], in [4] and in [5] was inactive.
On to `CN(C)C(=S)SSC(=S)N(C)C`, for which the Potency in test [7] is 5.31 µM (active); in [6], 42.2 µM (active); in test [8], 33.5 µM (active).
The corresponding values for `CC[n+]1c(-c2ccccc2)c2cc(N)ccc2c2ccc(N)cc21` are “inactive”, “inactive” and “inactive”.
Take `CCNc1nc(Cl)nc(NCC)n1`: the Potency entry in test [6] is “inactive”.
